ChEMBL document CHEMBL4513135, “CO-ADD screening of IQOG CSIS (Spain) compounds”
Where “and” joins values, the source holds several entries; their conditions need not be identical. Equal values may be shown once. Entries with a potency or affinity are not part of this list.

Key:
[1] = system: Staphylococcus aureus; settings: Concentration 32 ug.mL-1, ASSAY_TEST Inhibition of Bacterial Growth, detection method Absorption (OD600), MEDIA CAMHB, plate type 384well, NBS, CORNING #3640, time 18 hr
[2] = system: Escherichia coli; settings: Concentration 32 ug.mL-1, ASSAY_TEST Inhibition of Bacterial Growth, detection method Absorption (OD600), MEDIA CAMHB, plate type 384well, NBS, CORNING #3640, time 18 hr

Cn1ccnc1C1C2=C(CC(C)(C)CC2=O)Oc2nc3c(c(N)c21)CCC3 (stereo not drawn)
Inhibition [1]: 12%
Inhibition [2]: -19.85%

O=C(NNCCc1ccccc1)c1cc2ccccc2[nH]1
Inhibition [1]: -6.37%
Inhibition [2]: -5.83%

Cn1cc(C=O)c2ccccc21
Inhibition [1]: -0.04%
Inhibition [2]: -4.32%

Cn1c(C(=O)NCc2ccccc2)cc2cc(OCCCC3CCN(Cc4ccccc4)CC3)ccc21
Inhibition [1]: 21.45%
Inhibition [2]: -9.22%

O=C(O)c1cc2ccccc2[nH]1 [INDOLE-2-CARBOXYLIC ACID]
Inhibition [1]: 5.6%
Inhibition [2]: 18.03%

CC(=O)NC=C1C(=O)OC(C)(C)OC1=O
Inhibition [1]: 14.96%
Inhibition [2]: 11.61%

COc1cccc(C2c3ccc4ccccc4c3OC(=NBr)C2(Br)C#N)c1 (stereo not drawn)
Inhibition [1]: 27.48%
Inhibition [2]: -7.21%

CNCc1cc2cc(OCc3ccccc3)ccc2n1C.Cl
Inhibition [1]: 43.08%
Inhibition [2]: 3.38%

N#Cc1c(-c2ccccc2)c2ccc3ccccc3c2oc1=O
Inhibition [1]: 33.43%
Inhibition [2]: -8.95%

Cc1nc(Nc2ccccc2)c2c(C)nn(-c3ccccc3)c2n1
Inhibition [1]: 15.21%
Inhibition [2]: 8.02%

Cc1ccc(/C=C(\C#N)C(=O)c2ccccc2)cc1
Inhibition [1]: 25.42%
Inhibition [2]: 15.2%

O=C1C=C(Nc2ccccc2)C(=O)N1c1ccccc1
Inhibition [1]: 3.04%
Inhibition [2]: 4.55%

COc1ccc2c(c1)cc(CN(C)Cc1cn(Cc3ccccc3)nn1)n2C
Inhibition [1]: 6.23%
Inhibition [2]: -32.11%

N#Cc1cc(C#N)c(N2CCCCC2)nc1Cl
Inhibition [1]: 15.2%
Inhibition [2]: 9.21%

CCOC(=O)c1cc2cc(OCc3ccccc3)ccc2[nH]1
Inhibition [1]: 7.82%
Inhibition [2]: 5.9%

COc1ccc(C2C(C#N)=C(N)Oc3c2ccc2ccccc32)cc1OC (stereo not drawn)
Inhibition [2]: -16.13%

N#Cc1c(N)nc(NCCCC2CCN(Cc3ccccc3)CC2)c(C#N)c1-c1ccccc1
Inhibition [1]: 56.22%
Inhibition [2]: -16.73%

Nc1c2c(nc3c1C(c1c(Cl)cccc1Cl)c1ccc4ccccc4c1O3)CCCC2 (stereo not drawn)
Inhibition [1]: 2.04%
Inhibition [2]: 3.11%

COc1ccc(CNNC(=O)c2cc3ccccc3[nH]2)cc1O
Inhibition [1]: 5.63%
Inhibition [2]: 2.63%

CCOC(=O)c1c(C)[nH]c(=O)c(C#N)c1-c1ccccc1
Inhibition [1]: 37.77%
Inhibition [2]: -18.87%

Clc1ccc(-c2cn3ccccc3n2)cc1
Inhibition [1]: 13.75%
Inhibition [2]: 15.37%

N#Cc1cc2c(N)c3c(nc2nc1N1CCCCC1)CCCC3
Inhibition [1]: 29.29%
Inhibition [2]: 3.13%

N#CC1=C(Cl)Oc2c(ccc3ccccc23)C1c1ccccc1 (stereo not drawn)
Inhibition [1]: 14.99%
Inhibition [2]: -36.62%

COc1cccc(C2c3c(ccc4ccccc34)OC(=N)C2(Br)C#N)c1 (stereo not drawn)
Inhibition ([2]; 32 ug/mL): -22.74% and -4.85%

CC1Cc2ccccc2N1/N=C/c1ccccc1 (stereo not drawn)
Inhibition [1]: -5.3%
Inhibition [2]: -3.55%

COc1ccc(-c2c(C#N)c(=O)oc3c2ccc2ccccc23)cc1
Inhibition ([1]; 32 ug/mL): 29.57% and 19.64%
Inhibition ([2]; 32 ug/mL): -26.6% and -23.12%

O=C(N/N=C/c1ccc([N+](=O)[O-])cc1)c1cc2ccccc2[nH]1
Inhibition [1]: 11.24%
Inhibition [2]: 10.51%

CN(C)c1nc(Cl)c(C#N)c(-c2ccccc2)c1C#N
Inhibition [1]: -17.89%
Inhibition [2]: -6.44%

CCOC(=O)C1=C(C)OC(N)=C(C#N)C1c1cccnc1 (stereo not drawn)
Inhibition [1]: -6.34%
Inhibition [2]: -11.43%

CN1C/C(=C\Cl)n2c1c(C#N)cc(C#N)c2=O
Inhibition [1]: 23.22%
Inhibition [2]: -15.97%

CCOC(=O)C1=C(C)OC(N)=C(C#N)C1c1ccc(OC)c(OC)c1 (stereo not drawn)
Inhibition [1]: 21.72%
Inhibition [2]: -10.4%

O=C(N/N=C/c1c[nH]c2ccccc12)c1ccc(Cl)cc1
Inhibition [1]: 3.32%
Inhibition [2]: 9.43%

C#CCN(C)c1nc(N)c(C#N)cc1C#N
Inhibition ([2]; 32 ug/mL): -6.57% and -4.54%

C#CCN(C)Cc1cc2cc(OCOc3ccc4c(c3)cc(CN(C)CC#C)n4C)ccc2n1C
Inhibition [1]: 15.95%
Inhibition [2]: -10.88%

CCOC(N)=CC#N
Inhibition [1]: -2.54%
Inhibition [2]: 11.63%

C#CCN1CCc2nc3nc(N4CCCC4)c(C#N)cc3c(N)c2C1
Inhibition [1]: 24.32%
Inhibition [2]: -2.2%

COc1ccc(C2c3c(ccc4ccccc34)OC(=N)C2(Br)C#N)cc1 (stereo not drawn)
Inhibition [1]: 26.69%
Inhibition [2]: -14.26%

Cc1ccc2nc(Cl)c(/C=N/OCc3ccccc3)cc2c1
Inhibition [1]: 31.42%
Inhibition [2]: 20.1%

N#Cc1c(-c2cccc([N+](=O)[O-])c2)c2ccc3ccccc3c2oc1=O
Inhibition ([2]; 32 ug/mL): -5.38% and -17.97% and -15.63%

C#CCN(C)c1nc(NCCCCC2CCN(Cc3ccccc3)CC2)c(C#N)cc1C#N
Inhibition [1]: 0.89%
Inhibition [2]: -7.65%

COc1ccccc1C1c2c(ccc3ccccc23)OC(=N)C1(Br)C#N (stereo not drawn)
Inhibition [1]: 32.97%
Inhibition [2]: -9.16%
